# This is part of a sample that, as a whole, favours compounds with a hit. Of some 83,000 tested, about 20% had one in any assay.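 Cells were grown in 96-well plates and exposed to the test compound at a single concentration for 48 hours; results are reported as percent growth, with values below 10 considered active.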 A number with no mark means an inactive call. Active and inactive are the calls of the source.
# Legend:
# Test in all cases: NCI-60 one-dose screen, 48 h (100 = growth as untreated, 0 = no growth, -100 = all killed)
# Details in all cases: 10 µM unless noted
# [1] = tested on: HCT-15 colon
# [2] = tested on: HT29 colon
# [3] = tested on: SNB-75 CNS
# [4] = tested on: SNB-19 CNS
# [5] = tested on: U251 CNS
# [6] = tested on: PC-3 prostate
# [7] = tested on: SK-MEL-5 melanoma
# [8] = tested on: UACC-62 melanoma
# [9] = tested on: LOX IMVI melanoma
# [10] = tested on: SK-MEL-2 melanoma
# [11] = tested on: EKVX NSCLC
# [12] = tested on: SN12C renal
# [13] = tested on: UO-31 renal
# [14] = tested on: TK-10 renal
# [15] = tested on: ACHN renal
# [16] = tested on: CAKI-1 renal
# [17] = tested on: A498 renal
# [18] = tested on: CCRF-CEM leukemia
# [19] = tested on: MOLT-4 leukemia
# [20] = tested on: SK-MEL-28 melanoma
Compound,growth [1],growth [2],growth [3],growth [4],growth [5],growth [6],growth [7],growth [8],growth [9],growth [10] [%],growth [11],growth [12] [%],growth [13],growth [14] [%],growth [15],growth [16],growth [17],growth [18],growth [19],growth [20] [%]
O=C1[C@H]2Cc3c([nH]c4ccccc34)[C@@H](c3c(Cl)cccc3Cl)N2C(=O)CN1C1CCN(CC2CCCCC2)CC1,29.5%,20.5%,100%,94.6%,89.1%,63.5%,83.7%,94.3%,-59.9% (active),111,88.2%,87.8,62.6%,142,84.1%,81.9%,87.2%,47.2%,54.6%,
Cc1ccc2sc3c(c2c1)OC(N)=C(C#N)C3c1cccc(F)c1 (stereo unspecified),6.97% (active),-19.6% (active),-0.701% (active),35%,2.42% (active),9.24% (active),,18.3%,8.96% (active),,44.6%,10.4,25.9%,36.1,,16.5%,,16.1%,17.5%,51.3
Cc1ccc2sc3c(c2c1)OC(N)=C(C#N)C3c1ccc(Cl)cc1 (stereo unspecified),30.3%,67.3%,81.6%,89.9%,96.3%,71.1%,,45.7%,86.9%,,70.9%,93.3,75.9%,97.3,87.4%,60.4%,,75.7%,,75.2
CCCCCc1ccc(S(=O)(=O)Nc2cccc(-c3csc(NC(=O)CCCCCN4CCN(CCO)CC4)n3)c2)cc1,43.1%,11.4%,98.5%,85.9%,65.8%,68.1%,66.1%,87.6%,-60.3% (active),105,,85.2,88.4%,127,99.4%,95.3%,76.8%,46.7%,14.7%,
COC[C@]12CCC(C)(C)C[C@H]1C1=CC[C@@H]3[C@@]4(C)CCCNC(C)(C)[C@@H]4CC[C@@]3(C)[C@]1(C)CC2,-86.5% (active),-28% (active),12%,-2.59% (active),-58.1% (active),0.7% (active),-98.1% (active),-74% (active),-94.6% (active),35.2,-83.4% (active),29.9,-50.2% (active),64.7,-10.6% (active),-29.4% (active),37.1%,,-35% (active),
CNCc1cccc2c1OCCCCCCC(C)(O)CC(C)(C)S(=O)(=O)c1ccc(cc1)-c1cnc(N)c(n1)C(=O)N2 (stereo unspecified),-20.6% (active),-8.67% (active),84%,33%,-70.9% (active),16%,,1.85% (active),-59.4% (active),,62.7%,16.6,23.7%,65.4,10% (active),17.6%,,4.37% (active),2.61% (active),13.5
COc1ccc(/C=C/C(=O)c2cc(S(N)(=O)=O)c(OC)cc2OC)cc1,42.6%,102%,71.4%,81%,68.7%,42.9%,,76.8%,52.2%,,92.1%,61.1,72.4%,92.9,,63.5%,,55.7%,71.1%,40.9
Cc1cc2ncc(-c3cc4ccccc4c(N4CCN(C)CC4)n3)nc2cc1C,-69.7% (active),-60.4% (active),56.1%,73%,-30.9% (active),57.5%,16.2%,-46.6% (active),-83.8% (active),,73.8%,31.5,4.16% (active),67.2,-42.1% (active),30.2%,,1.37% (active),-8.83% (active),
Cc1cc2nc(C(Cl)Cl)nc(-c3cccs3)n2n1,11.4%,-12.9% (active),75.3%,21%,-11.1% (active),11.2%,83.9%,45.5%,74.7%,97.7,-7.94% (active),62.3,31%,18.2,-36.4% (active),-30.9% (active),-40.7% (active),59.8%,21.3%,

# Reference: PubChem BioAssay (NCI)
